Measurements: PubChem BioAssay AID1259421 (Broad Institute, 2018)
“And” between values parts separate entries of the source, which are not always exact repeats. Identical values can stand only once. Screen size: about 6,400 compounds; about 610 (9.5%) were called active. Cut-off read from the data, not from the text of the source: active = activity change below about -70%; inconclusive = no clear call, values can overlap the other calls; inactive = above that. For the sample, actives were picked, then their nearest neighbours and some compounds at random. The source holds several records for some structures; these can differ, active in one and inactive in another. *1 amine or outer side, *2 acyl side, *3 side chain or, on linkers, in order; H or OH if unused. Where a SMILES comes first, the peptide text is derived from it. Bridges are numbered along the chain shown (N, C = ends). [ ]: non-standard residue; d: D form. The star is where a group is joined. ξ: configuration not given here. pTerphenylCO(4''-OnC5H11) = CCCCCOc1ccc(-c2ccc(-c3ccc(C(=O)*)cc3)cc2)cc1; ξOrn(4,5-diOH) = O=C(C(CC(O)C(O)N[*:3])N[*:1])[*:2]; ξhTyr(βξ-OH,γξ-OH) = NC(C(=O)O)C(O)C(O)c1ccc(O)cc1; ξPro(3ξ-OH,4ξ-Me) = CC1CNC(C(=O)O)C1O; Hyp = O=C(O)[CH]1C[CH](O)CN1

Assay: T. gondii ME49Luc in HeLa cells, luciferase assay, 72 h, no IFN-y (AID 1259421)
Details: stronger effect = lower value, concentration not given here

SMILES	activity change, negative = inhibition
CCNC(=O)CCC/C=C/C[C@@H]1[C@H](C=C[C@H](O)CCc2ccccc2)[C@@H](O)C[C@@H]1O	-1.53% (inactive)
COc1cc2c(cc1OC)CN(CCc1ccc(NC(=O)c3cccc4c(=O)c5cccc(OC)c5[nH]c34)cc1)CC2	-79.7% (active)
COC(=O)C1[C@H]2C[C@H]3c4[nH]c5ccccc5c4CCN3C[C@@H]2CC[C@@H]1O (stereo partly drawn)	-3.89% (inactive)
CN1CCN(CCCCN2C(=O)CN(/N=C/c3ccc(-c4ccc(Cl)cc4)o3)C2=O)CC1	16.2% (inactive)
O=C(O)c1ccc2c3c1cccc3c(=O)n1c3ccccc3nc21	9.96% (inactive)
O=C(O)c1ccc(-c2ccc3cc(O)c(C45CC6CC(CC(C6)C4)C5)cc3c2)cc1	-2.82% (inactive)
C[N+]1(C)C2CC(OC(=O)[C@@H](CO)c3ccccc3)CC1C1OC12 (stereo partly drawn)	4.33% (inactive) and 10.7% (inactive)
O=C(N[C@H]1CCN(C(=O)c2cc(C(F)(F)F)cc(C(F)(F)F)c2)[C@H](Cc2ccc(Cl)cc2)C1)c1ccnc2ccccc12	25.3% (inactive)
C=C1c2c(Cl)ccc(O)c2C(=O)C2C(=O)[C@]3(O)C(=O)C(C(N)=O)C(=O)[C@@H](N(C)C)[C@@H]3[C@@H](O)[C@H]12 (stereo partly drawn)	-9.94% (inactive) and 7.28% (inactive)
Nc1nc2c(c(=O)[nH]1)N(C=O)[C@@H](CNc1ccc(C(=O)N[C@@H](CCC(=O)O)C(=O)O)cc1)CN2	22.2% (inactive)
COC(F)(F)C(Cl)Cl	19.6% (inactive)
CC(C)n1cnc2c(NCc3ccccc3)nc(NCCCO)nc21	0.139% (inactive)
Cc1cc(S(=O)(=O)O)c2c(C)ccc(C(C)C)cc1-2	0.707% (inactive)
O=S1(=O)N[C@H]2CCCN2c2ccccc21	1.4% (inactive)
O[C@@H]1[C@H](O)[C@@H](CCl)O[C@H]1n1cnc2c(NC3CC4CCC3C4)ncnc21 (stereo partly drawn)	20.5% (inactive)
Nc1nc(Cl)nc2c1ncn2C1OC(CO)C(O)C1F (stereo not drawn)	-87.6% (active)
NCCCCN=C(N)N	12.5% (inactive)
Cc1nn(-c2ccccc2)c(C)c1/C=N/N1CCN(Cc2ccccc2)CC1	7.74% (inactive) and 0.523% (inactive)
CC1(C)[C@@H](O)CC[C@]2(C)[C@H]3C(=O)C=C4[C@@H]5C[C@@](C)(C(=O)O)CC[C@]5(C)CC[C@@]4(C)[C@]3(C)CC[C@@H]12	6.44% (inactive)
O=C(/C=C/c1ccc2ccccc2n1)c1ccncc1	3.25% (inactive)
COC(=O)Nc1nc2ccc(C(=O)c3cccs3)cc2[nH]1	-78.8% (active) and -71.2% (active)
CN1C(CC(=O)c2ccccc2)CCCC1CC(O)c1ccccc1 (stereo not drawn)	6.13% (inactive) and 6.36% (inactive)
COc1c(C)c2c(c(O)c1C/C=C(\C)CCC(=O)O)C(=O)OC2	-74.4% (active) and -89.1% (active)

SMILES	activity change, negative = inhibition
O=c1[nH]c(=O)n([C@H]2CC(O)[C@@H](CO)O2)cc1/C=C/Br (stereo partly drawn)	8.12% (inactive)
CC(C)NC[C@@H](O)c1ccc(NS(C)(=O)=O)cc1	2.38% (inactive)
O=C1c2ccccc2C(Cc2ccnc(F)c2)(Cc2ccnc(F)c2)c2ccccc21	21.9% (inactive) and 12.1% (inactive)
COc1cc2c(N3CCN(C(=O)Nc4ccc(OC(C)C)cc4)CC3)ncnc2cc1OCCCN1CCCCC1	11% (inactive)
C=C1c2cccc(O)c2C(=O)C2C(=O)[C@]3(O)C(=O)C(C(N)=O)C(=O)[C@@H](N(C)C)[C@@H]3[C@@H](O)[C@H]12 (stereo partly drawn)	-67.5% (inactive) and 19% (inactive)
CC(C)(C)C1CCC(CC2C(=O)C(=O)c3ccccc3C2=O)CC1 (stereo not drawn)	-75.1% (active)
C/C(=C/c1ccc(C(=O)O)cc1)c1ccc2c(c1)C(C)(C)CCC2(C)C	-3.41% (inactive)
Nc1ncn([C@H]2C[C@H](O)[C@@H](CO)O2)c(=O)n1	35.6% (inactive)
O=C1CN2Cc3c(ccc(Cl)c3Cl)N=C2N1	-78.8% (active) and -0.538% (inactive)
C[C@@H]1CC2C3CCC4=CC(=O)C=C[C@]4(C)[C@@]3(F)[C@@H](O)C[C@]2(C)[C@H]1C(=O)CO (stereo partly drawn)	-13.5% (inactive) and -8.09% (inactive)
O=C(c1cncc(Br)c1)N1CCC(N2CCCC2)CC1	15.9% (inactive)
O=C(O)C(=O)O.O=C(O)C(=O)O.O=C(O)C(=O)O.[Bi].[Bi]	12.7% (inactive)
C=C1/C(=C\C=C2/CCC[C@]3(C)[C@@H]([C@H](C)CCCC(C)(C)O)CC[C@@H]23)C[C@@H](O)C[C@@H]1O	-69.8% (inactive) and 11.1% (inactive)
CCCn1c(=O)[nH]c(=O)c2[nH]cnc21	6.86% (inactive)
CN(CCOc1ccc(NS(C)(=O)=O)cc1)CCc1ccc(NS(C)(=O)=O)cc1	-7.15% (inactive) and -5.58% (inactive)
CC(C)C[C@H](NC(=O)CNC(=O)c1cc(Cl)ccc1Cl)B1OC(=O)CC(CC(=O)O)(C(=O)O)O1 (stereo partly drawn)	-87.8% (active)
Cc1[nH]cnc1CN1CCc2c(c3ccccc3n2C)C1=O	17% (inactive)
CCOc1ccc2nc(SCCN3CCOCC3)[nH]c2c1	17.7% (inactive)
O=c1c(-c2ccc(O)cc2)coc2c(C3O[C@H](CO)[C@@H](O)[C@H](O)[C@H]3O)c(O)ccc12 (stereo partly drawn)	-5.75% (inactive)
CNC(=O)c1ccccc1Nc1nc(Nc2ccc(N3CCOCC3)cc2OC)ncc1Cl	-73.7% (active) and -87.3% (active)
NC1=N[C@@]2(c3cc(NC(=O)c4ccc(F)cn4)ccc3F)COC[C@@H]2CS1	-4.81% (inactive)
NCC(=O)CCC(=O)OCc1ccccc1	16.4% (inactive)
Cc1cccc(Oc2cnc(=O)[nH]c2)c1	9.21% (inactive)

SMILES	activity change, negative = inhibition
C=C1C(=O)O[C@@H]2[C@H]3C(C)=CC[C@@]34O[C@@]4(C)CC[C@@H]12	18.9% (inactive)
CC1(C)CCC(CN2CCN(c3ccc(C(=O)NS(=O)(=O)c4ccc(NCC5CCOCC5)c([N+](=O)[O-])c4)c(Oc4cnc5[nH]ccc5c4)c3)CC2)=C(c2ccc(Cl)cc2)C1	-89.7% (active)
CCCCCOc1ccc(-c2ccc(-c3ccc(C(=O)NC4CC(O)C(O)NC(=O)C5C(O)C(C)CN5C(=O)C(C(C)O)NC(=O)C(C(O)C(O)c5ccc(O)cc5)NC(=O)C5CC(O)CN5C(=O)C(C(C)O)NC4=O)cc3)cc2)cc1 (stereo not drawn) ({pTerphenylCO(4''-OnC5H11)}-[ξOrn(4,5-diOH)]T[Hyp][ξhTyr(βξ-OH,γξ-OH)]T[ξPro(3ξ-OH,4ξ-Me)]; lactam 1-C; configuration not given here)	-6.09% (inactive)
O=C(c1ccc2nccnc2c1)N1CCCCC1	3.08% (inactive)
Clc1ccc(CCC(Cn2ccnc2)Sc2c(Cl)cccc2Cl)cc1 (stereo not drawn)	-83.9% (active) and -87.7% (active)
COc1ccc(-c2cc(=O)c3c(OC)c(OC)c(OC)cc3o2)cc1OC	-3.44% (inactive)
N[C@H](C(=O)O)[C@@H]1CC(Cl)=NO1	-72.2% (active)
C[C@]12CCC(=O)C=C1CCC1C2[C@@H](O)C[C@@]2(C)C1CC[C@]2(O)C(=O)CO (stereo partly drawn)	-3.05% (inactive)
S=c1nc[nH]c2[nH]ncc12	-6.21% (inactive)
CCC[C@@H]1C[C@@H](C(=O)N[C@@H]([C@H]2O[C@H](SC)[C@H](O)[C@@H](O)[C@@H]2O)[C@@H](C)O)N(C)C1	0.0317% (inactive)
CC1(CN)Cc2ccccc2C1	26% (inactive)
CCC(C)(C)C(=O)OC1CC(C)C=C2C=CC(C)C(CCC3CC(O)CC(=O)O3)C21 (stereo not drawn)	-4.9% (inactive)
CC(C)CC(NC(=O)N1CCCCCC1)C(=O)NC(Cc1cn(C)c2ccccc12)C(=O)NC(Cc1ccccn1)C(=O)O (stereo not drawn)	5.64% (inactive)
COc1ccc(NS(=O)(=O)c2ccc(N=Nc3ccc(O)c(C(=O)O)c3)cc2)nn1	5.08% (inactive)
CC1COC2(CCN(c3nc(=O)c4cc(C(F)(F)F)cc([N+](=O)[O-])c4s3)CC2)O1 (stereo not drawn)	301% (inactive)
Nc1nc(Nc2ccccc2)nc2c1ncn2C1OC(CO)C(O)C1O (stereo not drawn)	3.98% (inactive)
CC[C@@H]1Cn2c(c3nc(-c4ccccc4)nc-3n(C)c2=O)N1	8.44% (inactive) and 12.6% (inactive)
CO/N=C(\N)c1ccc(-c2ccc(-c3ccc(/C(N)=N/OC)cc3)o2)cc1	86.4% (inactive)
COc1cc(O)c(C)c(O)c1	11% (inactive)
CC(C)c1c(C(=O)Nc2ccccc2)c(-c2ccccc2)c(-c2ccc(F)cc2)n1CC[C@@H](O)C[C@@H](O)CC(=O)O	9.33% (inactive)
O=c1n(CC2CO2)c(=O)n(CC2CO2)c(=O)n1CC1CO1 (stereo not drawn)	36.1% (inactive)
COc1ccc2cc1Oc1ccc(cc1)C[C@H]1c3c(cc4c(c3Oc3cc5c(cc3OC)CCN(C)[C@@H]5C2)OCO4)CCN1C	12.1% (inactive) and -4.88% (inactive)
